This passage reports inhibition results from PubChem BioAssay AID836 (Columbia University Molecular Screening Center, 2007).

Hit rate of the full screen: of about 91,000 compounds, about 160 (0.18%) were called active. Many of the other results were omitted from the sample, so actives are more common in it than they were. A number with no mark means an inactive call.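 How the source made its calls: active means inhibition above the batch mean plus 3 SD and confirmed as a hit by visual image inspection (cut at about 30% in these data, passing the limit was not always enough); inconclusive means above the inhibition threshold but rejected on visual inspection; inactive means the rest.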

This assay is described as follows: disruptors of actin filament network in HUVEC – imaging, phalloidin staining, high-content imaging, primary screen (AID 836). Particulars: HUVEC TNFa F-actin phalloidin imaging, at 2 µM, hits give high values.
For orientation: inhibition means the relative decrease from the control value, in per cent. Turning to `C=CCNC(=S)NNc1ncnc2sc3c(c12)CC(C)(C)OC3`, the inhibition is -11.6%.

For `O=C(Cc1ccccc1)N/N=C/c1ccc(Cl)cc1Cl`, the inhibition was 0.1%.

On to `CC(C)NC(=O)NC(=O)COC(=O)c1ccc(NC(=O)CC#N)cc1`, for which the inhibition is 2%.

In the case of `Cc1c(Nc2cc(N3CCCC(C)C3)c3nonc3c2[N+](=O)[O-])c(=O)n(-c2ccccc2)n1C` (centres undefined), the inhibition was 3.1%.

As to `O=C(Nc1nc(-c2ccc3c(c2)OCO3)cs1)c1ccncc1`, the inhibition is -6.9%.

`CCOC(=O)CSc1ncc(-c2cccc(Cl)c2)cn1`: the inhibition is -17.9%.

Consider `O=C(/C=C/Nc1ccccc1OC(F)(F)F)C(F)(F)F`, for which the inhibition is 6.2%.

On to `O=C(/C=C/c1ccccc1)N/C(=C/c1ccccc1)C(=O)Nc1ccccc1O`, for which the inhibition is -50.9%.

For `CN(C)Cc1ccccc1C1(O)c2ccccc2CSc2ccccc21` (centres undefined), the inhibition was -10.2%.

As to `CC(=O)c1nn(-c2cccc(Br)c2)cc1C(=O)c1cccc2ccccc12`, the inhibition is 18.2%.

For the compound `O=C(CCc1ccc(S(=O)(=O)NC2CCCCC2)cc1)NCc1ccccc1`, the inhibition is -16.8%.

Turning to `O=c1c2ccccc2nc2n1C(CSc1ccc(Cl)cc1)CN2` (centres undefined), the inhibition is -15.2%.

Turning to `Cc1ccccc1OCc1nnc(SCC(=O)N2c3ccccc3Sc3ccc(Cl)cc32)o1`, the inhibition was -79.4%.

As to `O=C(Nc1nc(-c2ccncc2)cs1)C1COc2ccccc2O1` (centres undefined), the inhibition was 55.6% (active).

Take `CCCSc1nsc(N)n1`: the inhibition was 8.5%.

As to `CCCn1nnnc1NC(=O)COc1ccc(Cl)cc1C`, the inhibition was 0.8%.

Regarding `C=CCn1c(SCC(=O)c2c(N)n(C)c(=O)n(C)c2=O)nc2sc(CC)cc2c1=O`, the inhibition was 2%.

In the case of `O=C(Nc1cc(C(F)(F)F)ccc1Cl)c1cc2nc3c(c(C(F)(F)F)n2n1)CCCC3`, the inhibition was 0.6%.

Take `CC1=NN(C(=O)Cc2ccc(C)cc2)C(O)(c2cccnc2)C1` (centres undefined): the inhibition was 5.3%.

`CC(C)(C)c1cc2cccnc2n1Cc1ccccc1`: the inhibition is -13.7%.

For `CSc1ccc(C#N)cc1NC(=O)c1cccc(Cl)c1`, the inhibition was 3.3%.

`CCCCOC(=O)Nc1sc2nc(C)cc(C)c2c1-n1cccc1`: the inhibition is 14.1%.

Turning to `COc1cc(/C=N/O)cc(Br)c1OCc1cccc(Cl)c1`, the inhibition was -41.4%.

With `O=C1COc2ccc(NC(=O)N3CCN(c4ccc(F)cc4)CC3)cc2N1`, the inhibition is -1.9%.

Regarding `Cc1ccc(-c2nnc(C)c(N3CC(C)OC(C)C3)n2)cc1` (centres undefined), the inhibition is 9.5%.

Take `COCCCn1c(SCc2cccc(OC)c2)nc2cc(OC)c(OC)cc2c1=N`: the inhibition is 3.7%.

For the compound `Cc1nn(Cc2ccccc2Cl)c(C)c1NC(=O)Cn1nc([N+](=O)[O-])c(Cl)c1C`, the inhibition was -13.3%.

On to `O=C1c2ccccc2C(=O)N1CC1c2ccccc2CCN1S(=O)(=O)c1ccccc1` (centres undefined), for which the inhibition is 24.7%.

`COc1ccc2c(c1OC)C(=O)c1ccccc1C2=O`: the inhibition is 1%.

For `O=C1c2oc3ccccc3c(=O)c2C(c2cccc(O)c2)N1c1ccccn1` (centres undefined), the inhibition is -31.1%.

For the compound `CCCCNC(=O)CCn1c(=S)[nH]c2cc3c(cc2c1=O)OCO3`, the inhibition is -16.1%.

Regarding `CCn1c(SC)nc(O)c(C(c2ccc(OC)c(O)c2)c2c(O)nc(SC)n(CC)c2=O)c1=O`, the inhibition is 10.2%.

Consider `O=C(Cc1ccc(S(=O)(=O)N2CCOCC2)s1)NCCC(c1ccccc1)c1ccccc1`, for which the inhibition is 4.8%.

In the case of `COCCCNC(NC(=O)c1ccc(C)cc1)C(Cl)(Cl)Cl` (centres undefined), the inhibition was -4.7%.

Turning to `CC1CCc2c(c3ccccc3[nH]c2=O)O1` (centres undefined), the inhibition was 3%.

`COc1cc(/C=C(/NC(=O)c2ccccc2)C(=O)Nc2cccc(O)c2)c([N+](=O)[O-])cc1OC`: the inhibition was 7.4%.

Turning to `C=CCNC(=O)c1sc(SC)cc1-c1ccc(Cl)cc1`, the inhibition was 7.4%.

For the compound `Cc1cccc(COc2ccccc2/C=N/Nc2ccc([N+](=O)[O-])cc2)c1`, the inhibition is 15.8%.

Take `Cc1c(C(=O)NCc2ccccc2)cnn1-c1ccccc1`: the inhibition was -6.2%.

On to `Cn1c2c(c(=O)n(C)c1=O)[C@@H]1c3c(ccc4ccccc34)OC[C@@H]1CO2`, for which the inhibition was 8.1%.

In the case of `CC(C(=O)Nc1ccc(F)c(F)c1F)N1CCCCCC1` (centres undefined), the inhibition is 9.4%.

On to `Cc1cc(=O)oc2cc(OC(C)C(=O)Nc3ccc(N4CCOCC4)cc3)ccc12` (centres undefined), for which the inhibition is 0.5%.

For `Cc1cc(N=CC2=C(O)CCCC2=O)no1`, the inhibition was 3.6%.

`Cc1cccc(NC(=S)N2CCC(c3nc4ccccc4s3)CC2)c1`: the inhibition is -9.4%.

In the case of `CCCCOC(=O)NCN1C(=O)C2C3C=CC(C3)C2C1=O` (centres undefined), the inhibition is 11.5%.

Regarding `CC(C)(C)Cc1nnc(NC(=O)c2cc(-c3ccccc3)nc3ccccc23)s1`, the inhibition was 15.7%.

On to `Fc1ccccc1COc1ccccc1CNCc1ccncc1`, for which the inhibition is -4.1%.

Turning to `Cc1ccc(NC(=S)Nc2ncccc2C)c(C)c1`, the inhibition was -17.2%.

On to `Cc1nn(-c2ccccc2)c(Cl)c1C(=O)Nc1ccccc1`, for which the inhibition is -7.8%.

Take `Cc1ccc(-c2nc(C)sc2CC(=O)O)cc1`: the inhibition was 7.2%.

As to `N=c1oc2ccccc2cc1C(=O)N/N=C/c1ccccc1`, the inhibition was -3.7%.

On to `C=CCn1c(-c2ccc(Cl)cc2)ccc(C#N)c1=O`, for which the inhibition was -30.7%.

In the case of `O=C(Nc1cccc2ncccc12)C(Cl)(Cl)Cl`, the inhibition is 17.1%.

For `O=C(Nc1ccc(Cl)cc1)OCc1cc(-c2ccccc2)on1`, the inhibition was -6.9%.

With `Cc1ccc(NC(=S)N/N=C2/CCCc3c(C)cc(C)cc32)cc1`, the inhibition is 13.9%.

As for `COc1ccc(C(=O)N2CCc3cc(OC)c(OC)cc3C2c2cccc([N+](=O)[O-])c2)cc1` (centres undefined), the inhibition is -0.9%.

On to `COc1ccc(C(=S)Nc2ccccc2)cc1`, for which the inhibition was 2.8%.

Consider `CC(CNc1ccc([N+](=O)[O-])cc1)NC(=O)c1ccccc1Br` (centres undefined), for which the inhibition is -6.1%.

In the case of `O=C(Nc1ccccc1Cl)O/N=C(/c1ccccc1)c1ccccn1`, the inhibition was -5.5%.
